# According to PubChem BioAssay (NCATS):
# Inconclusive results are not listed. The source made the active and inactive calls. Unless noted, calls follow the shape of the dose curve; as a rule, active = well fitted inhibition curve with a large enough effect; inconclusive = small, poorly fitted or top-dose-only effect; inactive = flat fitted curve, though single readings scatter.
# Experiments:
# [1] = qHTS drug screen for cell cycle checkpoint inhibitors in PARPi-resistant BRCA-mutant ovarian cancer cell lines. (AID 1963452; calls by dose curve); conditions: PEO1/OlaR viability, CellTiter-Glo luminescence, 96 h, stronger effect = lower value
# Outline: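 PEO1, PEO4 and PEO1/OlaR ovarian cancer cells, 600 per well, exposed 96 h at 37C to a dilution series. Viability read by CellTiter-Glo luminescence, normalized to DMSO and empty wells; activity summarized as Z-AUC.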
# [2] = qHTS for identification of novel therapeutic agents for treatment of microphthalmiaassociated transcription factor (MiT) renal cell carcinoma (RCC) (AID 1963991); conditions: CellTiter-Glo, 48 h, stronger effect = lower value;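 also: curves scaled with 100% = DMSO viability and 0% = empty wells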
# Outline: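 UOK109/UOK124/UOK145 (TFE3 fusions, three partners); 500 cells/well; MIPE v4.0, 1912 cpds, 11 conc.; 48 h, 37 C; CellTiter-Glo, 15 min RT; lum. Norm.: DMSO 100%, empty 0%.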
# [3] = qHTS profiling for inhibitors of Plasmodium falciparum proliferation (AID 504749);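 also: 0% = DMSO vehicle and full inhibition = artemisinin control; nearly all actives have a fitted effect of over 60% in size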; conditions: P. falciparum in erythrocytes, SYBR Green DNA, 72 h
# Outline: (§1)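 P. falciparum-infected erythrocytes (0.3% parasitemia, 2.5% hematocrit) incubated with compound 72 h at 37 C, 5% CO2. Parasite DNA detected by SYBR Green after lysis, overnight at room temperature; normalised to 0.29 uM artemisinin and DMSO.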
# 3D7 = experiment: as above; conditions: P. falciparum in erythrocytes, SYBR Green DNA, 72 h; series mostly up to 28.7 µM
# Outline: as §1
# 7G8 = experiment: as above; conditions: P. falciparum in erythrocytes, SYBR Green DNA, 72 h; series mostly up to 28.7 µM
# Outline: as §1
# AA1029 = experiment: as above; conditions: P. falciparum in erythrocytes, SYBR Green DNA, 72 h; series mostly up to 28.7 µM
# Outline: as §1
# AS120 = experiment: as above; conditions: P. falciparum in erythrocytes, SYBR Green DNA, 72 h; series mostly up to 28.7 µM
# Outline: as §1
# ATS189 = experiment: as above; conditions: P. falciparum in erythrocytes, SYBR Green DNA, 72 h; series mostly up to 28.7 µM
# Outline: as §1
# ATS95 = experiment: as above; conditions: P. falciparum in erythrocytes, SYBR Green DNA, 72 h; series mostly up to 28.7 µM
# Outline: as §1
# C2A = experiment: as above; conditions: P. falciparum in erythrocytes, SYBR Green DNA, 72 h; series mostly up to 28.7 µM
# Outline: as §1
# CP185 = experiment: as above; conditions: P. falciparum in erythrocytes, SYBR Green DNA, 72 h; series mostly up to 28.7 µM
# Outline: as §1
# CP191 = experiment: as above; conditions: P. falciparum in erythrocytes, SYBR Green DNA, 72 h; series mostly up to 28.7 µM
# Outline: as §1
# CP192 = experiment: as above; conditions: P. falciparum in erythrocytes, SYBR Green DNA, 72 h; series mostly up to 28.7 µM
# Outline: as §1
# CP194 = experiment: as above; conditions: P. falciparum in erythrocytes, SYBR Green DNA, 72 h; series mostly up to 28.7 µM
# Outline: as §1
# CP201 = experiment: as above; conditions: P. falciparum in erythrocytes, SYBR Green DNA, 72 h; series mostly up to 28.7 µM
# Outline: as §1
# CP203 = experiment: as above; conditions: P. falciparum in erythrocytes, SYBR Green DNA, 72 h; series mostly up to 28.7 µM
# Outline: as §1
# CP211 = experiment: as above; conditions: P. falciparum in erythrocytes, SYBR Green DNA, 72 h; series mostly up to 28.7 µM
# Outline: as §1
# [4] = measured here: PEO1 parental Z-AUC
# [5] = TFE3-RCC UOK109 viability, measured here: UOK109 Z-AUC
# [6] = TFE3-RCC viability, measured here: UOK124 Z-AUC
# [7] = TFE3-RCC viability, measured here: UOK145 Z-AUC
smiles,measurement,setting,value
NCCCCCC(=O)O,Z-AUC,[1],1.55 (inactive)
same,Z-AUC,[1]; [4],1.11
same,Z-AUC,[1]; measured here: PEO4 Z-AUC,1.26
same,z-score,[2]; [5],0.855
same,z-score,[2]; [6],0.487
same,z-score,[2]; [7],0.828
same,"activity, negative = inhibition","[3]; at 12.8 µM (top of the series), parasite line A",3.43% (inactive)
same,"activity, negative = inhibition","[3]; at 12.8 µM (top of the series), parasite line B",5.54% (inactive)
same,Potency,3D7,inactive
same,Potency,7G8,inactive
same,Potency,AA1029,inactive
same,Potency,AS120,inactive
same,Potency,ATS189,inactive
same,Potency,ATS95,inactive
same,Potency,C2A,inactive
same,Potency,CP185,inactive
same,Potency,CP191,inactive
same,Potency,CP192,inactive
same,Potency,CP194,inactive
same,Potency,CP201,inactive
same,Potency,CP203,inactive
same,Potency,CP211,inactive
OCCN(CCO)c1nc(N2CCCCC2)c2nc(N(CCO)CCO)nc(N3CCCCC3)c2n1,Z-AUC,[1],1 (inactive)
same,Z-AUC,[1]; [4],0.552
same,Z-AUC,[1]; measured here: PEO4 Z-AUC,0.489
COc1ccc(C2CNC(=O)C2)cc1OC1CCCC1 (stereo not given),Z-AUC,[1],-0.000894 (inactive)
same,Z-AUC,[1]; [4],0.813
same,Z-AUC,[1]; measured here: PEO4 Z-AUC,0.981
same,z-score,[2]; [5],0.4
same,z-score,[2]; [6],0.743
same,z-score,[2]; [7],0.539
C[C@@H]1CC(=O)NN=C1c1ccc(NN=C(C#N)C#N)cc1,Z-AUC,[1],0.769 (inactive)
same,Z-AUC,[1]; [4],0.69
same,Z-AUC,[1]; measured here: PEO4 Z-AUC,0.452
CCc1cccc2c3c([nH]c12)C(CC)(CC(=O)O)OCC3 (stereo not given),Z-AUC,[1],0.208 (inactive)
same,Z-AUC,[1]; [4],0.962
same,Z-AUC,[1]; measured here: PEO4 Z-AUC,0.882
same,z-score,[2]; [5],0.838
same,z-score,[2]; [6],0.432
same,z-score,[2]; [7],0.577
NC(=O)OCC(COC(N)=O)c1ccccc1,Z-AUC,[1],0.532 (inactive)
same,Z-AUC,[1]; [4],1.02
same,Z-AUC,[1]; measured here: PEO4 Z-AUC,1.07
same,z-score,[2]; [5],0.961
same,z-score,[2]; [6],0.566
same,z-score,[2]; [7],-0.0858
same,"activity, negative = inhibition","[3]; at 28.7 µM (top of the series), parasite line A",12.4% (inactive)
same,"activity, negative = inhibition","[3]; at 28.7 µM (top of the series), parasite line B",14.7% (inactive)
same,Potency,3D7,inactive
same,Potency,7G8,inactive
same,Potency,AA1029,inactive
same,Potency,AS120,inactive
same,Potency,ATS189,inactive
same,Potency,ATS95,inactive
same,Potency,C2A,inactive
same,Potency,CP185,inactive
same,Potency,CP191,inactive
same,Potency,CP192,inactive
same,Potency,CP194,inactive
same,Potency,CP201,inactive
same,Potency,CP203,inactive
same,Potency,CP211,inactive
CN1CCN(C2=Nc3cc(Cl)ccc3Nc3ccccc32)CC1,Z-AUC,[1],0.802 (inactive)
same,Z-AUC,[1]; [4],0.75
same,Z-AUC,[1]; measured here: PEO4 Z-AUC,0.32
